Reference: PubChem BioAssay
Active and inactive are the calls of the source.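 How the source made its calls, unless noted: active means fluorescence slope after compound addition differing from the mean of all screened samples at 99.7% confidence, in either direction; inactive means the rest.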

Key:
[1] = inhibitors of TNFa-induced NFkB p65 translocation, primary screen, imaging, HUVEC, MLSMR starter and 10KST1 sets (AID 438;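 active means inhibition above 20% together with a positive visual image hit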;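 further: compound added about 3h40 before a 20 min TNFalpha stimulation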;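 on inhibition: signal is the nuclear over cytoplasmic p65 intensity ratio per well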); conditions: HUVEC TNFa-induced p65 nuclear translocation; cell count: measured here: nuclei count (cytotoxicity indicator), at 2.08 µM; inhibition: at 2 µM, stronger effect = higher value, 0% TNFa-plus-vehicle, 100% no-TNFa wells
[2] = reduction of polyQ htt aggregates in cells – imaging, exon1htt(103Q)mCFP cells, high-content imaging, primary screen (AID 483;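 active means visual image review flags a hit and inhibition of aggregation exceeds 20%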;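 further: compound exposure lasted 3 days before fixation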;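 on nuclei count: percent of the per-plate median nuclei count of sample wells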); conditions: exon1htt(103Q)mCFP cell line, aggregate imaging, at 2 µM; inhibition of aggregation: stronger effect = higher value; nuclei count: measured here: cell count, toxicity
[3] = endothelial E-selectin expression blockers – imaging, HUVEC, immunofluorescence, MLSMR starter and 10KST1 sets, primary screen (AID 487;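 active means visually confirmed hit in the image check and inhibition above 20%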;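 on inhibition: signal is fraction of cell area covered by stained E-selectin grains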;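 on nuclei count: 100% = median nuclei count of all wells on the same plate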); conditions: HUVEC TNFalpha-induced E-selectin immunofluorescence imaging, at 2 µM; inhibition: stronger effect = higher value; nuclei count: measured here: cell number, toxicity
[4] = target: Voltage-gated potassium channel subunit beta-2 (Rattus norvegicus) (UniProt P62483); experiment: inhibitors of rat Kvbeta2 reductase activity – biochemical, NADPH fluorescence, primary screen (AID 622;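 active means fluorescence slope higher than the sample average by over 3 SD, cut at about -0.22 in these data, passing the limit was not always enough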;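 further: slope of raw intensity against log time taken from 70 to 1610 s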); conditions: recombinant KvBeta, 4-cyanobenzaldehyde reduction, at 10 µM, stronger effect = higher value
[5] = target: Voltage-gated potassium channel subunit beta-2 (Rattus norvegicus) (UniProt P62483); experiment: enhancers of rat Kvbeta2 NADPH turnover – biochemical, NADPH fluorescence, primary screen (AID 623;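 active means NADPH fluorescence slope more negative than the mean of all samples by about 3 SD, 99.7% confidence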;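 further: fluorescence intensity change per second fitted from 20 to 320 s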); conditions: Recombinant KvBeta, NADPH fluorescence decrease slope, 10 min; at 10 µM; stronger effect = lower value
[6] = target: Alpha-2C adrenergic receptor (Homo sapiens) (UniProt P18825); experiment: compounds altering alpha2C-coupled GIRK flux – cell-based, HEK293 alpha2C/GIRK1/2, thallium flux, primary screen (AID 624); conditions: thallium flux BTC fluorescence, at 10 µM, actives lie on both sides;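 further: slope of fluorescence ratio to pre-addition baseline per second over 15 to 24 s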
[7] = blockers of RIG-like receptor reporter activation – cell-based, Sendai virus stimulus, luciferase, 10K MLSCN set, TLR/RLR signaling modifier project, primary screen (AID 602276;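 active means inhibition at or above 50% at 10 µM; inactive means inhibition below 50%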;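 further: firefly luciferase from ISG56 promoter only with Renilla not read in this screen; 0% = Sendai virus plus DMSO and 100% = medium plus DMSO without virus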); conditions: HEK293 RL24 IRF3 luciferase reporter, at 10 µM, stronger effect = higher value
[8] = TLR3 IRF3 reporter activation blockers – cell-based, poly I:C stimulus, luciferase, 10K MLSCN set, primary screen (AID 602277;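 active means inhibition of the reporter signal at or above 50%; inactive means inhibition below 50%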); conditions: HEK293-TLR3 RL24 IRF3 luciferase reporter, at 10 µM, stronger effect = higher value

Chain of Voltage-gated potassium channel subunit beta-2 (Rattus norvegicus) (P62483 whole entry, looked up): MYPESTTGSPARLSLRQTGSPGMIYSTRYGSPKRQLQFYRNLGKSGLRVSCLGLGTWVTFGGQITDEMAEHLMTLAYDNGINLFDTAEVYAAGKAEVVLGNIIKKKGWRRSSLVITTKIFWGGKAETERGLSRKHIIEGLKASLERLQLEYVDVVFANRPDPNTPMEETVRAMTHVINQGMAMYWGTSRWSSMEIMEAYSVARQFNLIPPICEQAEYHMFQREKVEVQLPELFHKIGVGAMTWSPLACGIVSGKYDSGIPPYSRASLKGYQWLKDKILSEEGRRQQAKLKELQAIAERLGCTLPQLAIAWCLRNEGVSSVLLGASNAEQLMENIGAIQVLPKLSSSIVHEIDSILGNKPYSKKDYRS
Chain of Alpha-2C adrenergic receptor (Homo sapiens) (P18825 whole entry, looked up): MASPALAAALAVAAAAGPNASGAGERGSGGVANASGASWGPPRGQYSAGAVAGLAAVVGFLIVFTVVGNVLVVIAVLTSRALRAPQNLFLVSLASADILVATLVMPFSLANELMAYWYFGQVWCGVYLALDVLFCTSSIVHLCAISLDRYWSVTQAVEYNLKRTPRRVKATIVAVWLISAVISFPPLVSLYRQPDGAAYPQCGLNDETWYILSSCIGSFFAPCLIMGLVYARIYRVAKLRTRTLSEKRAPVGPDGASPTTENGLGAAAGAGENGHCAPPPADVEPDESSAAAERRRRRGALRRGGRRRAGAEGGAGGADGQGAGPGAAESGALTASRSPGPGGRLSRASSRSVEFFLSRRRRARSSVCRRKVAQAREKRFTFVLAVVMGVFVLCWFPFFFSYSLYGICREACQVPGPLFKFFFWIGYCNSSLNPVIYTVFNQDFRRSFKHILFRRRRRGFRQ

Compound	cell count [1]	inhibition [1]	inhibition of aggregation [2]	nuclei count [2] [%]	inhibition [3]	nuclei count [3] [%]	fluorescence slope [4]	NADPH fluorescence slope [5]	slope [6]	inhibition [7]	inhibition [8]
Cc1ccc(C(c2sc3ncnn3c2O)N2CC(C)CC(C)C2)cc1 (configuration not stated)	628	-2.4% (inactive)	14.8% (inactive)	80.8	-22.9% (inactive)	101	-0.58 (inactive)	-5.6e-05 (inactive)	0.00795 (inactive)	10.9% (inactive)	35.9% (inactive)
COc1ccc(C/C(N)=N/n2cnnc2)cc1Cl	356	-3.8% (inactive)	-13.5% (inactive)	99.1	-14.7% (inactive)	107	-0.447 (inactive)	-3.3e-05 (inactive)	0.00222 (inactive)	6.09% (inactive)	35.6% (inactive)
CCn1c(SCC(=O)Nc2ccc(C(=O)OC)cc2)nnc1-c1cccs1	654	11.5% (inactive)	24.6% (inactive)	110	42.7% (inactive)	106	-0.379 (inactive)	-5.2e-05 (inactive)	0.00499 (inactive)	14.1% (inactive)	12.6% (inactive)
CCn1c(SCc2nc3ccccc3c(=O)[nH]2)nnc1-c1cccnc1	628	-11.9% (inactive)	-9.6% (inactive)	107	-66.6% (inactive)	114	-0.525 (inactive)	7.8e-06 (inactive)	0.00487 (inactive)	21.2% (inactive)	25% (inactive)
CS(=O)(=O)N1CCCC(C(=O)NCCCN2CCC(Cc3ccccc3)CC2)C1 (configuration not stated)	679	-2% (inactive)	15.3% (inactive)	89.6	-139% (inactive)	111	-0.602 (inactive)	2e-05 (inactive)	0.00628 (inactive)	-7.21% (inactive)	-4.47% (inactive)
CCOC(=O)c1c(C)[nH]c(C)c1C(=O)COC(=O)CNC(=O)c1ccc(OCC)cc1	708	-2.2% (inactive)	5.2% (inactive)	63.7	-19.4% (inactive)	104	-0.456 (inactive)	2.3e-05 (inactive)	0.00496 (inactive)	14.3% (inactive)	28.6% (inactive)
COc1ccccc1OCCOc1ccccc1/C=N/n1cnnc1	375	-3.8% (inactive)	-14.3% (inactive)	94.1	-66.6% (inactive)	103	-0.402 (inactive)	-2.8e-05 (inactive)	0.00507 (inactive)	-3.21% (inactive)	-1.03% (inactive)
